ADAM17 inh – ADAM17 inhibitors, primary screen, biochemical, QFRET | Disintegrin and metalloproteinase domain-containing protein 17 (Homo sapiens), P78536 | recombinant ADAM17, EDANS/DABCYL FRET peptide cleavage | inhibition, % at 6.95 µM | 370,000 tested, 0.83% active | AID 720648, 2013;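 active = inhibition above the mean of compounds lying between control limits plus 3 SD, set per campaign, cut at about 8.5% in these data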;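 note: 0% = DMSO-only wells as the low control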
ADAM10 inh – human ADAM10 inhibitors, primary screen, biochemical, QFRET, HTS; Disintegrin and metalloproteinase domain-containing protein 10 (Homo sapiens), O14672; recombinant ADAM10, EDANS/DABCYL FRET peptide cleavage, 3 h; inhibition, % at 7 µM; 370,000 tested, 0.62% active;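 active = inhibition above a per-campaign cutoff equal to the mean of compounds falling between control-based bounds plus 3 SD, cut at about 20% in these data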;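 note: 0% = DMSO wells while the 100% control is not disclosed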
Rce1 inh – yeast Rce1p protease inhibitors, primary screen, biochemical, fluorescence, cell-free homogeneous; AID 2563, 2010; 290,000 tested, 0.27% active; calls only; yeast membranes, quenched prenylated peptide cleavage fluorescence; CAAX prenyl protease 2 (Saccharomyces cerevisiae (strain ATCC 204508 / S288c)), Q03530;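 active = fall in fluorescence gain of 50% or more versus controls, with final raw signal at or below 3038400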;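 note: plate controls were neutral control wells for no effect and wells lacking membranes for full effect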
PLC-gamma1 inh – PLC-gamma1 enzyme inhibitors, primary screen, biochemical, fluorescence, purified enzyme; fluorogenic substrate; AID 720700, 2013; inhibition, % at 12.2 µM; 370,000 tested, 0.84% active; 1-phosphatidylinositol 4,5-bisphosphate phosphodiesterase gamma-1 (Homo sapiens), P19174; in the data active = inhibition above about 9.5%
Target sequence (P19174 whole entry, looked up): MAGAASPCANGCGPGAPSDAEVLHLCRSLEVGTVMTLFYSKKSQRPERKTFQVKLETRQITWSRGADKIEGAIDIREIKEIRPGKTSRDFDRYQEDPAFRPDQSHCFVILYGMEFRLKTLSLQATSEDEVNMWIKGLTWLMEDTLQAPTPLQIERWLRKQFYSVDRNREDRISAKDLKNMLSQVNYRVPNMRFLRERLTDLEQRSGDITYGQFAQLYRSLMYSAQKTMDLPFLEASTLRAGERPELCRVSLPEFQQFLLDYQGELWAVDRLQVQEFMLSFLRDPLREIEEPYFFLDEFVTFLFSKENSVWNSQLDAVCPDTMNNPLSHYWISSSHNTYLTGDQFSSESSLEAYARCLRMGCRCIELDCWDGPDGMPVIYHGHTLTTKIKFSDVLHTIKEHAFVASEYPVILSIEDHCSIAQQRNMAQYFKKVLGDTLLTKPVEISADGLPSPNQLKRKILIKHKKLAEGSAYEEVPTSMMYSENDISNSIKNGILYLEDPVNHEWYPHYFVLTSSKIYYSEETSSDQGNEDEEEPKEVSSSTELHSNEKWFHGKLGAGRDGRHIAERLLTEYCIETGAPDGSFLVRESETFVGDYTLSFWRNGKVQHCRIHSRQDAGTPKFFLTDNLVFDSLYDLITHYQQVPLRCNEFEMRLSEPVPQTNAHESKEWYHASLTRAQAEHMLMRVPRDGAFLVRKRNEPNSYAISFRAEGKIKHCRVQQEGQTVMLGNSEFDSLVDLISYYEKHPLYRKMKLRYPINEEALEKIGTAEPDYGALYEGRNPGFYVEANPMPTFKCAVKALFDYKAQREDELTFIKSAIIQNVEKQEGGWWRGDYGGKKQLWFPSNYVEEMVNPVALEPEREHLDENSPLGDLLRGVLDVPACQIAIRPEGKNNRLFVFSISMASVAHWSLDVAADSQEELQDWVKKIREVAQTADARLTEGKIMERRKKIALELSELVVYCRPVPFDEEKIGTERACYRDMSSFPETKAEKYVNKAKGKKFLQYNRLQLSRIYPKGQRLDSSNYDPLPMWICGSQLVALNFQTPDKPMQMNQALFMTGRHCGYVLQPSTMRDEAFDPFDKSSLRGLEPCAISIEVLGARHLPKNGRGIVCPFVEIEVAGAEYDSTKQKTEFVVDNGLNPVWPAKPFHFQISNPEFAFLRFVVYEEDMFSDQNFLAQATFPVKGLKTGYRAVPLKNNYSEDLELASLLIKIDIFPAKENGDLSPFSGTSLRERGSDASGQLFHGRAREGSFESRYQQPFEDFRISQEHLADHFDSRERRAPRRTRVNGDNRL
PLCb3 inh – human PLC-beta3 inhibitors, primary screen, biochemical, fluorescence | 1-phosphatidylinositol 4,5-bisphosphate phosphodiesterase beta-3 (Homo sapiens), Q01970 | Purified PLC-beta3, fluorogenic substrate | inhibition, % at 12.2 µM | 370,000 tested, 0.18% active | AID 720704, 2013; in the data active = inhibition above about 11%;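 note: 0% = median of compound wells on plate and 100% = full blocker control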
ADAM10 confirm – human ADAM10 inhibitors, confirmation, biochemical, QFRET, triplicate; shares compounds with ADAM10 inh; ADAM10 QFRET peptide cleavage, EDANS fluorescence; inhibition, % at 6.95 µM; 2,100 tested, 1% active; AID 743208, 2013;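 active = inhibition above about 20% chosen separately for each screening run, limit read from the data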;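 note: 0% = DMSO wells and 100% = marimastat wells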
ADAM17 counter – ADAM17 inhibitors, counter-screen for ADAM10 exosite inhibitor project, biochemical, QFRET, high throughput; inhibition, % at 6.95 µM; 2,100 tested, 0.5% active; ADAM17 QFRET peptide cleavage, EDANS fluorescence; shares compounds with ADAM10 inh;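 active = mean triplicate inhibition above the solvent-only control wells' mean plus 3 SD, cut at about 12% in these data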;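 note: 0% = DMSO wells and 100% = marimastat wells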
ADAM10 counter – ADAM10 inhibitors, counter-screen for ADAM17 exosite inhibitor project, biochemical, FRET, human ADAM10; 2,900 tested, 47% active; inhibition, % at 6.95 µM; recombinant ADAM10, EDANS/DABCYL FRET peptide cleavage, 3 h; shares compounds with ADAM17 inh;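 active = mean inhibition over the triplicate runs exceeds the activity threshold set in the earlier primary screen, cut at about 20% in these data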;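 note: 0% = DMSO wells and 100% = marimastat wells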
ADAM17 confirm – ADAM17 inhibitors, hit retest, confirmation, biochemical, QFRET peptide cleavage. shares compounds with ADAM17 inh. recombinant ADAM17, EDANS/DABCYL QFRET peptide cleavage. inhibition, % at 6.95 µM. 2,900 tested, 65% active. AID 743257, 2014;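 active = mean inhibition across replicates above the hit cutoff set in the primary screen, cut at about 8.5% in these data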;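 note: 0% = DMSO wells and 100% = marimastat wells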
* hit, by the source's call; i = inactive; . = no result given. Rows were chosen to be rich in hits. Some 2.1% of all compounds tested hit in one or more screens of this group.

SMILES	ADAM17 inh	ADAM10 inh	Rce1 inh	PLC-gamma1 inh	PLCb3 inh	ADAM10 confirm	ADAM17 counter	ADAM10 counter	ADAM17 confirm
CCc1nc2ccc(C(=O)Nc3cc(-c4ccccc4)ccc3OC)cn2c1N(C)Cc1ccc(OC)cc1	-1.5	-7.0	.	-16.0	-20.2	.	.	.	.
COC(=O)c1cc(-c2ccc(Cl)s2)c(=O)n2c1CCC2	-98.8	-416.6	.	-80.0	-96.4	.	.	.	.
Cc1ccc(NS(=O)(=O)c2ccc(NC(=O)c3ccc(Br)o3)cc2)c(C)c1	10.5*	23.4*	i	-0.6	-1.7	6.4	1.6	31.9*	15.2*
S=c1[nH]nc(-c2ccncc2)n1/N=C/c1ccccc1	2.9	1.4	i	6.1	4.9	.	.	.	.
CC(C)CC(=O)c1c(O)cc(O)c2c1OC1=C(C(=O)C(C)(C)C(=O)C1(C)C)C2CC(C)C (configuration not stated)	9.2*	9.7	.	-3.7	2.5	.	.	13.4	7.5
CC(=O)Nc1ccccc1N(CC(O)Cn1c2ccccc2c2ccccc21)S(=O)(=O)c1ccc(C)cc1 (configuration not stated)	12.9*	24.9*	i	2.5	1.6	10.1	3.6	37.7*	23.3*
OC(c1ccc(F)c(F)c1)c1nc(-c2ccc(F)c(Cl)c2)cs1 (configuration not stated)	8.9*	21.9*	.	-3.9	-9.9	7.6	2.1	35.9*	15.7*
Cc1onc(-c2ccccc2)c1CNC(=O)Nc1ccc(C(F)(F)F)cc1	9.1*	18.4	i	2.7	-5.2	.	.	27.4*	15.9*
Cc1ccc(O)c(N=Cc2cc(Cc3ccccc3)cc([N+](=O)[O-])c2O)c1	18.7*	37.6*	.	6.7	-4.6	0.4	1.7	21.6*	7.8
COc1ccc(-n2c(COc3ccccc3)nnc2SCC(=O)Nc2ccccc2-c2ccccc2)cc1	10.6*	20.4*	.	5.0	5.4	6.0	2.5	24.3*	13.4*
COc1ccccc1NS(=O)(=O)c1cccc(NC(=O)NCCCl)c1	-4.9	-1.4	i	4.9	-6.8	.	.	.	.
O=C(Nc1cccc(F)c1)c1cc(S(=O)(=O)NCCC2=CCCCC2)ccc1F	9.1*	23.8*	i	1.8	-8.1	8.2	2.2	22.5*	14.5*
O=C(CSc1nc2c(c(C(F)(F)F)n1)CCc1ccccc1-2)NCc1ccccc1	-2.6	-15.4	i	2.1	0.1	.	.	.	.
CCCN(CC)c1ncnc2[nH]ncc12	0.7	4.1	.	2.0	1.3	.	.	.	.
COc1ccccc1NC(=O)Cc1nnc(SCC(=O)Nc2ccccc2F)n1C	-1.4	11.2	i	2.7	3.3	.	.	.	.
Cc1ccccc1N(CC(=O)N/N=C/c1cc(Br)c(C)o1)S(C)(=O)=O	1.4	-4.4	i	-0.6	-0.8	.	.	.	.
COc1cc(/C=N\NC(=O)c2ccc(Cl)cc2)ccc1Oc1ccc([N+](=O)[O-])cn1	10.9*	23.7*	i	4.7	-0.4	3.8	0.6	14.6	7.8
O=C(NCc1ccccc1)C1=C[C@H](c2ccc(Br)cc2)C[C@H](OCc2ccc(CO)cc2)O1	9.9*	20.7*	i	-10.1	-0.7	11.6	3.6	28.2*	17.6*
Cc1ccccc1NC1=C/C(=N\S(=O)(=O)c2cccs2)c2ccccc2C1=O	1.2	-8.9	i	3.8	3.7	.	.	.	.
O=C(O)c1ccc(OCc2ccc(C(=O)O)o2)cc1	-4.0	-6.6	i	-1.4	-4.6	.	.	.	.
COc1cc(/C=N/Nc2nc(N3CCCCC3)nc(N3CCCCC3)n2)ccc1OC(=O)c1ccco1	.	.	i	.	.	.	.	.	.
Cc1[nH]c2ccccc2c1C(=O)COC(=O)c1c(-c2c(F)cccc2Cl)noc1C	12.8*	26.2*	i	-1.4	-4.0	5.3	2.4	31.7*	17.2*
CCc1cc(Cn2nc(-c3ccccc3)cc2C(=O)NCc2cccc(Br)c2)on1	14.5*	20.9*	.	3.1	2.4	13.0	3.9	36.5*	22.1*
Cc1ccc2nc(NC(=O)CN(C)S(=O)(=O)c3ccc(Br)s3)sc2c1	10.3*	24.4*	i	4.2	-2.3	6.7	2.5	25.3*	15.4*
Cc1ccc(-c2cc(C(F)F)n3ncc(C(=O)N4CCN(c5cccc(C)c5C)CC4)c3n2)cc1	-1.4	-13.0	i	-3.0	-4.4	.	.	.	.
SMILES	ADAM17 inh	ADAM10 inh	Rce1 inh	PLC-gamma1 inh	PLCb3 inh	ADAM10 confirm	ADAM17 counter	ADAM10 counter	ADAM17 confirm
Cc1ccc(Nc2nc(N/N=C/c3c[nH]c4ccccc34)nc(N3CCOCC3)n2)cc1	10.3*	21.8*	i	3.9	3.1	8.2	3.2	27.1*	16.5*
O=S(=O)(c1ccccc1)N(CC1CO1)c1cccc2ccccc12 (configuration not stated)	-2.9	-3.9	i	-0.6	0.9	.	.	.	.
O=C1CC(=O)N(CCc2ccccc2)C(=O)N1CCc1ccccc1	12.9*	23.6*	i	3.0	-1.6	4.9	1.6	24.9*	9.9*
COC(=O)c1cc2c(c3c4cc(C)ccc4n(S(=O)(=O)c4cccc(C)c4)c13)C(=O)N(Cc1ccc(N(C)C)cc1)C2	0.7	0.6	.	-1.9	-0.3	.	.	.	.
CC(C)(C)c1ccc(-c2cc(-c3ccccc3O)[nH]n2)cc1	16.5*	33.9*	i	4.3	-0.6	11.0	3.6	22.0*	10.6*
COc1cc(C2NC(=O)NC(C)=C2[N+](=O)[O-])cc(OC)c1OC (configuration not stated)	0.5	-1.9	i	3.4	-1.3	.	.	.	.
CCc1cc(Cn2nc(-c3ccccc3)cc2C(=O)NCc2ccc(C)cc2)on1	9.1*	28.9*	i	-0.1	-0.8	7.9	3.5	24.1*	13.1*
